Source: PubChem BioAssay (several laboratories)
Many of the other results were omitted from the sample, so hits are more common in it than they were.
BoNT A protease = BoNT/A light chain protease inhibitors, primary screen, biochemical, flow cytometry, MLPCN library; Botulinum neurotoxin type A light chain protease (Clostridium botulinum A str. ATCC 3502); multiplex microsphere protease substrate cleavage; inhibition, % at 10 µM; 360,000 tested, 0.17% active; AID 588499, 2011; also: plate controls were buffer without enzyme for full effect and enzyme alone for no effect
BoNT-F LC inh = BoNT/F light chain protease inhibitors, primary screen, biochemical, flow cytometry, MLPCN library; Botulinum neurotoxin type F light chain protease (Clostridium botulinum); Multiplex microsphere protease cleavage assay; inhibition, % at 10 µM; 360,000 tested, 0.22% active; AID 588497, 2011; in the data active = inhibition above about 35%, passing the limit was not always enough; inconclusive = no clear call, values can overlap the other calls; also: plate controls were buffer without enzyme for full effect and enzyme alone for no effect
Anthrax LF prot = Bacillus anthracis LF protease inhibitors, primary screen, biochemical, multiplex microsphere, MLPCN library; Lethal factor (Bacillus anthracis), P15917; AID 588501, 2011; inhibition, % at 10 µM; multiplex microsphere protease cleavage assay; 360,000 tested, 0.12% active; also: plate controls were buffer without enzyme for full effect and enzyme alone for no effect
TcdB inh = TcdB glycohydrolase inhibitors, primary screen, biochemical, single point, plate reader; AID 652162, 2013; inhibition, % at 9.99 µM; 350,000 tested, 0.24% active; TcdB glycohydrolase enzymatic assay; Toxin B (Clostridioides difficile), P18177; in the data active = inhibition above about 10%
Bead autofluor = flagged as autofluorescent in microsphere protease counterscreen; compound autofluorescence counterscreen, microsphere flow cytometry; active compounds read high; 360,000 tested, 3.1% active; fluorescence intensity (concentration not given with the values); AID 624483; in the data active = fluorescence intensity above about 16000; inconclusive = no clear call, values can overlap the other calls
Numbers without * were called inactive; u = inconclusive; x = not tested or not shown. Rule as the data show it, unless noted: active = inhibition above about 30%; inconclusive = no clear call, values can overlap the other calls; inactive = below that.

SMILES	BoNT A protease	BoNT-F LC inh	Anthrax LF prot	TcdB inh	Bead autofluor
N#Cc1c(NC(=O)c2ccccc2Cl)n(Cc2ccccc2)c2nc3ccccc3nc12	31.3*	1.3	9.0	-0.6	2894
O=C1CSC(=S)N1/N=C/C=C/c1ccccc1	42.8*	10.9	20.6	0.8	1986
Cc1ccc(N(CN2CCCC2=O)C(=O)c2ccc(C)c(C)c2)cc1	u	3.3	-0.8	-0.7	21259*
COc1ccc(S(=O)(=O)Nc2ccc3c(c2)C(=O)N([C@@H](C)CO)C[C@H](C)[C@@H](CN(C)C(=O)Nc2ccc(F)cc2)OCCCC[C@H](C)O3)cc1	x	x	x	0.1	x
Cc1ccc(S(=O)(=O)c2c(N)n(/N=C/c3ccco3)c3nc4ccccc4nc23)cc1C	0.7	0.2	-5.0	x	2315
CC(C)NC(=O)N(C)C[C@H]1Oc2ncc(C#Cc3ccc(F)cc3)cc2C(=O)N([C@H](C)CO)C[C@@H]1C	x	x	x	0.2	x
COC(=O)c1cc(OC)c(OC)cc1NC(=O)c1c(-c2ccccc2Cl)noc1C	3.2	4.7	0.0	x	21663*
Cc1ccc(C)c(NC(=O)CCC(=O)OC(C(=O)c2ccccc2)c2ccccc2)c1 (stereo unspecified)	2.2	2.6	2.3	x	15572
Cc1ccc(/C=N/NC(=O)c2cccc(S(=O)(=O)Nc3ccccc3Cl)c2)o1	1.1	3.2	-1.6	12.2*	9872
CCCN(CCC)CCCNS(=O)(=O)c1ccc2c(c1)oc(=O)n2C	u	-10.8	-8.0	x	23740*
CCn1ncc(/C=C/C(=O)Nc2c(C)nn(CC)c2C)c1C	1.1	2.0	0.3	x	20272*
N#Cc1c(N)nc2c(c1-c1ccncc1)CCCC2	-0.2	-5.7	-11.9	x	9814
COC(=O)Cc1c(C)c2ccc(OCc3nn[nH]n3)c(C)c2oc1=O	4.0	3.1	-6.1	x	21317*
CC(C)CC#Cc1cnc2c(c1)C(=O)N([C@@H](C)CO)C[C@H](C)[C@@H](CN(C)C(=O)CN1CCOCC1)O2	x	x	x	0.0	x
Cc1cc2cc(C(c3nnnn3CC3CCCO3)N3CCCc4ccccc43)c(=O)[nH]c2cc1C (stereo unspecified)	0.8	-10.7	0.9	x	24311*
CCSc1ccc([C@@H]2[C@H]3C(=O)N(CC)C(=O)[C@H]3[C@]3(C(=O)OC)CCCCN23)cc1	-3.7	29.6	4.4	1.0	21568*
CN(C)CC(=O)Nc1cc(C(F)(F)F)ccc1Cl	-0.5	-1.4	-13.1	x	u
CCCCOc1ccccc1C1C(C(=O)OC)=C(C)N(C)C(C)=C1C(=O)OC	-0.2	-1.8	0.9	x	22647*
COc1ccccc1N(CC(=O)NC(C)(C)C)C(=O)C1CSC(=O)C1 (stereo unspecified)	0.3	11.7	-8.7	x	9323
O=Cc1cn(Cc2ccc(F)cc2)c2ccccc12	0.2	-2.7	-0.9	1.9	2119
COc1cc(NC(=O)CSCc2cnn(-c3ccccc3)c2-n2cccc2)cc(OC)c1	-1.3	1.2	-9.6	x	3064
COc1cc(/C=C2/C(=N)N3C=CSC3=NC2=O)ccc1OCCCOc1ccccc1C	5.4	37.0*	5.3	0.1	4133
COc1ccc(NC(=O)Nc2ccc3c(c2)C(=O)N([C@@H](C)CO)C[C@@H](C)[C@@H](CN(C)C(=O)Nc2ccccc2)OCCCC[C@H](C)O3)cc1	x	x	x	0.1	x
COCC(=O)N(C)C[C@@H]1Oc2cc(-c3ccc(C#N)cc3)ccc2S(=O)(=O)N([C@H](C)CO)C[C@@H]1C	x	x	x	-7.5	x
CO[C@@H]1CN(C)C(=O)c2cc(NS(=O)(=O)CC(F)(F)F)ccc2OC[C@@H](C)N(CCC(F)(F)F)C[C@H]1C	x	x	x	-0.6	x
SMILES	BoNT A protease	BoNT-F LC inh	Anthrax LF prot	TcdB inh	Bead autofluor
CCOC(=O)N1CCN(C(=O)C2CC(c3ccccc3OC)=NO2)CC1 (stereo unspecified)	8.0	8.7	-13.9	1.0	20183*
Cc1nc2nc(-c3cccnc3)[nH]n2c(=O)c1Cc1ccccc1	1.7	2.6	0.0	x	20663*
N#Cc1c(N)nc2c(c1-c1ccncc1)CCCCCC2	-1.4	-2.4	-3.0	x	23466*
c1ccc(Sc2nc(N3CCCCC3)nc(N3CCCCC3)n2)nc1	u	3.7	-7.0	0.9	19461*
CCCC#Cc1cnc2c(c1)C(=O)N([C@@H](C)CO)C[C@@H](C)[C@H](CN(C)S(=O)(=O)c1cn(C)cn1)O2	x	x	x	-0.2	x
COc1cccc(NC(=O)N[C@H]2C=C[C@@H](CC(=O)N3CCN(C)CC3)O[C@H]2CO)c1	x	x	x	0.4	x
Cc1ccc(C)c2[nH]c(=O)c(C(c3nnnn3Cc3ccccc3)N3CCc4ccccc4C3)cc12 (stereo unspecified)	u	1.4	3.6	x	22367*
CN(C(=O)COC(=O)C1CCN(S(=O)(=O)c2c(Cl)cccc2Cl)CC1)C1CCS(=O)(=O)C1 (stereo unspecified)	2.7	13.2	1.9	0.4	u
O=C(CSCc1cnn(-c2ccccc2)c1-n1cccc1)N1CCN(Cc2ccccc2)CC1	u	8.5	-2.8	x	18611*
COC(=O)c1cc(F)c(-n2cncn2)c(F)c1	u	-3.1	2.2	0.3	16245*
CCNC(=O)C[C@H]1CC[C@H](NC(=O)C2CC2)[C@H](CO)O1	x	x	x	-0.2	x
O=C(C1CCCO1)N1CCN(S(=O)(=O)c2ccccc2)CC1 (stereo unspecified)	-1.9	0.1	0.3	1.6	22925*
COc1ccc(CNC(=O)CN(Cc2ccccc2)C(=O)c2csnn2)cc1	1.1	18.0	-0.3	x	3957
O=C(CSC(=S)N1CCCC1)Nc1ccc(Br)cc1Cl	2.0	34.9*	-1.1	-0.2	u
Cn1c(=O)[nH]c(=O)c2c1nc(N1CCc3ccccc3C1)n2CCSc1nc2ccccc2s1	-0.5	-0.9	-1.8	x	16749*
COc1ccc(/C=C(/C(=O)Nc2ccccc2C(=O)NC(C)C)c2ccccc2)cc1	-2.4	-7.3	-0.9	x	17014*
COc1ccccc1OCC(=O)O	-0.9	-19.3	-4.2	x	3355
CC(=O)C(N=Nc1ccccc1)(Sc1nnc(-c2ccccc2)n1-c1ccccc1)C(=O)Nc1ccccc1 (stereo unspecified)	2.6	4.0	-2.8	x	19172*
COc1ccc(C2=NOC(C(=O)N3CCOCC3)C2)cc1OC (stereo unspecified)	-5.0	-5.3	-0.2	0.2	23787*
CN1/C(=C\C(=S)NC(=O)c2cccc(Br)c2)C(C)(C)c2ccccc21	41.5*	-18.5	15.9	0.1	5118
C[C@@H]1CCCCO[C@H](CN(C)Cc2ccccc2)[C@H](C)CN([C@H](C)CO)C(=O)c2cc(NS(=O)(=O)c3ccc(F)cc3)ccc2O1	x	x	x	1.0	x
O=C(c1ccco1)N1CCCC(c2nc(-c3ccc(S(=O)(=O)NCc4ccccc4)cc3)no2)C1 (stereo unspecified)	2.1	0.9	0.5	x	22212*
CS(=O)(=O)N1CC2(C1)[C@H](c1ccccc1)[C@H](CO)N2C(=O)c1ccccc1	x	x	x	-0.6	x
CCC(=NCCCN1CCOCC1)c1c(O)n(Cc2ccccc2)c(=O)[nH]c1=O	1.0	1.8	1.6	x	19516*
C=CCn1c(SCc2cccc(OC)c2)nnc1-c1ccncc1	-3.8	u	12.4	-12.9	3306
CCN1CCC2(CC1)NC(CO)(CO)CO2	0.1	0.4	-0.1	x	2750
Cc1nn(C2CC(O)C(O)C(CO)O2)c(=O)[nH]c1=O (stereo unspecified)	0.1	-2.3	1.9	12.9*	2837
